Source: PubChem BioAssay
An excerpt weighted towards active compounds, which were near 2.9% of everything screened.
ERa coact pot = enhancers of ERα–SRC-1 coactivator binding, primary screen, biochemical, TR-FRET, ERα LBD, low estradiol | Estrogen receptor (Homo sapiens), P03372 | AID 639, 2007 | coactivator binding (% of control), % at 25.6 µM | 1.3% of 86,000 active | TR-FRET ERalpha-LBD/SRC-Cy5 coactivator binding, 2 h; 100 = basal binding, no effect; in the data active = activity above about 200%;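 note: binding measured in presence of low estradiol as agonist stimulus; 0% = peptide alone without receptor and 100% = receptor with peptide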
ERb SRC1 inh = inhibitors of ERβ-SRC1 coactivator interaction, primary screen, biochemical, TR-FRET, ERβ LBD, SRC-1 peptide; TR-FRET ER-beta LBD / SRC1-Cy5 peptide binding; receptor agonist-loaded with 1 µM estradiol; 1.3% of 86,000 active; AID 633, 2007; Estrogen receptor beta (Homo sapiens), Q92731; inhibition, % at 25.6 µM;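 active = compounds whose percent inhibition of the receptor-coactivator binding signal exceeds about 50% in the single-dose screen, limit read from the data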;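 note: 0% = receptor plus peptide wells without compound and 100% = peptide-only wells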
Target sequence (Q92731 whole entry, looked up, the tested form may be a part): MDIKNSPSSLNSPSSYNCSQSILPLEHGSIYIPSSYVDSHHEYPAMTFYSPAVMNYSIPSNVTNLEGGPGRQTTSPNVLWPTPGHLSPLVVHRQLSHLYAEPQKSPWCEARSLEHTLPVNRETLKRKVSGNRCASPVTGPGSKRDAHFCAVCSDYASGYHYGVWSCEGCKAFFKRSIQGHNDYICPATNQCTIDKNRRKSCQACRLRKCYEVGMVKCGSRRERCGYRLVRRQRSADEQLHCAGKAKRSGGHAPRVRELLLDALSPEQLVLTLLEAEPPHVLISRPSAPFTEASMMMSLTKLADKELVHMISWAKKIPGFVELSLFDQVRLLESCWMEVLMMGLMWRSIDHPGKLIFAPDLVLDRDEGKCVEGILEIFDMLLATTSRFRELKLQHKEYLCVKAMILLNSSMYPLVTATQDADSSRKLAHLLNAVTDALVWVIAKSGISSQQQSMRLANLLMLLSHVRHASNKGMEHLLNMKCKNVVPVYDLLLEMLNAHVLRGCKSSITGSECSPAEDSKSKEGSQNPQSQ
ERa coact inh = ERα–SRC-1 coactivator interaction inhibitors, primary screen, biochemical, TR-FRET, ERα LBD, estradiol-bound; TR-FRET ER-alpha LBD / SRC-1 peptide; AID 629, 2007; Estrogen receptor (Homo sapiens), P03372; 1.7% of 86,000 active; inhibition, % at 25.6 µM; in the data active = inhibition above about 50%;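 note: 0% = receptor plus peptide control and 100% = peptide only without receptor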
Smad3 inh = Smad3/FoxH1 peptide binding inhibitors, primary screen, biochemical, TR-FRET; Mothers against decapentaplegic homolog 3 (Homo sapiens), P84022; TR-FRET Smad3/Dy647-FoxH1 peptide binding, europium anti-His; inhibition, % at 25 µM; 0.29% of 88,000 active; AID 630, 2007;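 active = compounds that reduce the energy-transfer binding signal between the protein and its labelled peptide by more than half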;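 note: 0% = Smad3 plus labelled peptide maximal FRET and 100% = peptide-only background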
MRP-1 activ = H69AR viability gain despite doxorubicin, primary screen, MRP-1 activator project, H69AR cells, CellTiter-Glo. viability rescue. viability increase, % at 10 µM. 0.61% of 140,000 active. AID 799, 2007;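 active = viability gain under doxorubicin at or above a set limit, the compound median plus 3 SD, cut at about 4.7% in these data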;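 note: MRP-1 overexpressing cells given doxorubicin 25 µM after compound pretreatment; 18-22 h compound pretreatment then 72 h with doxorubicin before readout; 0% = doxorubicin-only wells and 100% = vehicle-treated cells without doxorubicin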
MRP resist rev = reversal of MRP1-mediated doxorubicin resistance, primary screen, H69AR cells, doxorubicin co-treatment; H69AR cells + 2 uM doxorubicin, CellTiter-Glo, 72 h; differential viability (reversal), % at 10 µM; 0.04% of 85,000 active;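 active = viability drop by adding the cancer drug above about 55%, with treated viability meeting a 40% cutoff, limit read from the data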;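 note: viability without doxorubicin minus viability with 2 µM doxorubicin for each compound; larger differential means the compound sensitizes cells more to doxorubicin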
The depositor's hits bear a star; x = no result shown; [ ] = remark or other dose.

SMILES	ERa coact pot	ERb SRC1 inh	ERa coact inh	Smad3 inh	MRP-1 activ	MRP resist rev
CCCCOc1ccc(-c2nnc(-c3ccncc3)o2)cc1	113.8	1.7	3.7	8.9	-0.3	-12.5
Cn1c(=O)oc2cc(S(=O)(=O)N3CCCC(C(=O)NC4CCCc5ccccc54)C3)ccc21 (centres undefined)	79.9	51.1*[fluorescence artefact?]	15.8	-0.8	-1.4	-8.7
Cc1nn(CC(=O)Nc2ccc3c(c2)nc(CN2CCCC2)n3C)c(=O)c2ccccc12	79.2	39.8	70.3*[fluorescence artefact?]	4.0	-0.1	5.8
O=C(O)c1cccc(C[C@H](Br)C(=O)O)c1	x	x	x	12.2	x	x
CC1CCN(S(=O)(=O)c2ccc(NC(=O)Cc3ccccc3)cc2)CC1	118.1	-1.9	5.6	13.9	-3.1	10.3
CC(=O)c1cccc(NC(=O)Cc2cccs2)c1	29.0	73.2*[fluorescence artefact?]	83.7*	9.2	0.9	12.8
CCn1c(=S)[nH]c2nc3c(cc2c1=O)CCCC3	103.8	-4.9	2.1	6.3	-1.8	-6.5
C[N@@+]1(CCC(=O)c2ccccc2)CC[C@H]2CC[C@H](C2)C1	x	x	x	-63.6	x	x
COCCN(C(=O)Cc1cccs1)c1nnc(-c2cccnc2)s1	100.3	-1.6	-2.4	-7.9	-1.2	-1.2
CCn1c2ccccc2c2cc(NC(=O)CC(C)=O)ccc21	x	x	x	x	4.8*	x
CN(C)c1nc(N/N=C\c2ccc(Cl)c([N+](=O)[O-])c2)nc(Nc2ccc(F)cc2)n1	101.7	31.4	78.4*	11.1	x	-16.7
Cc1ccc(NC(=O)Cn2cnc3c(=O)n(C)c(=O)n(C)c32)c(C)c1	114.1	-7.9	-8.9	2.1	-0.8	-2.5
CC(C)Cc1cc(C(=O)NCc2cccs2)no1	156.3	-0.1	5.9	-8.9	-1.5	13.2
O=C(COC(=O)c1c(Cl)cccc1Cl)Nc1cc(Cl)ccc1Oc1ccccc1	x	x	x	x	6.6*	x
CC1CN(c2nc3c(c(=O)n(Cc4ccc(Cl)cc4)c(=O)n3C)n2C)CC(C)O1 (centres undefined)	128.8	-1.6	2.4	2.0	-4.8	57.4*
Cc1ccc(Cn2c(=N)c(C(=O)NCc3ccco3)cc3c(=O)n4ccccc4nc32)cc1	15.0	56.4*[fluorescence artefact?]	83.1*[fluorescence artefact?]	19.4	-5.0	-7.6
COc1ccc2cc(CN(CCCN3CCOCC3)Cc3nnnn3C3CCCC3)c(=O)[nH]c2c1	261.4*[fluorescence artefact?]	-10.4	-10.0	-8.0	-1.5	5.3
Cc1ccc(-c2cc(C(=O)NCc3ccco3)c3ccccc3n2)o1	24.9	72.6*	82.2*	22.0	-1.8	2.8
NC(=S)N/N=C/c1ccc(-c2cc(Cl)cc(Cl)c2)o1	76.1	-10.3	10.2	7.0	-1.0	-20.5
CN(C)CCN(c1ccccn1)c1ccccn1	x	x	x	17.3	x	x
Oc1ccc(CNc2ccccc2F)c2cccnc12	91.4	62.1*[fluorescence artefact?]	20.4	14.8	-4.8	-10.3
CCN(C(=O)CN1CCN(c2ccccc2OC)CC1)c1c(N)n(Cc2ccccc2)c(=O)[nH]c1=O	117.5	20.9	-0.6	6.3	-0.8	5.3
CCOc1ccc(Cn2nnc(C(=O)NCCc3ccc(Cl)cc3)c2N)cc1	153.2	-9.5	1.6	0.8	5.1*	1.7
COc1ccccc1OC(C)C(=O)Nc1nc(-c2ccc(S(=O)(=O)N3CCOCC3)cc2)cs1 (centres undefined)	263.4*[fluorescence artefact?]	7.6	0.9	-1.8	-1.7	2.4
CCN(CC)S(=O)(=O)c1ccc(C(=O)OCC(=O)c2ccc3c(c2)NC(=O)CO3)cc1	x	x	x	x	-3.2	x
Cc1ccc(/C(=N\O)c2oc3c(C)c4oc(=O)cc(C)c4cc3c2C)cc1	99.9	9.2	-1.3	7.9	-6.8	-5.1
CCC/C(=N/Nc1ccc(Cl)cc1)c1cnnc(-c2ccccc2)n1	11.9	67.1*[fluorescence artefact?]	94.0*	10.8	x	-13.8
COc1cccc(OCc2nc3c4cnn(-c5ccccc5)c4ncn3n2)c1	173.1	8.8	19.0	13.0	0.3	-23.3
